Values joined by “and” are separate entries in the source; they are usually repeats but may differ in a detail not shown here. Equal values may be shown once. Records with an inconclusive call do not appear. Some structures have more than one record in an assay (separate samples or runs), and their calls can disagree. Active and inactive are the calls of the source. Unless noted, calls follow the shape of the dose curve; as a rule, active = well fitted curve in the direction sought with a large enough effect in the repeat runs; inconclusive = weak or mixed curves; inactive = no such curve, though single readings can be large; an effect the other way counts as inactive or inconclusive.
Legend:
[1] = qHTS assay to identify small molecule agonists of the sonic hedgehog signaling (Shh) pathway (AID 1259368; calls by dose curve; also: nearly all actives have a fitted effect of over 15% in size; also: potency is read from the fitted curve at half-maximal effect)
Outline: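 Steps: seed 3T3 Gli1-Luc cells, incubate 4 hr at 37 C, pin-transfer compounds in DMSO alongside a positive control, incubate 24 hr, add luciferase detection reagent, wait 30 min at room temperature, read luminescence.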

[2] = qHTS assay to identify small molecule antagonists of the sonic hedgehog signaling (Shh) pathway (AID 1259369; calls by dose curve; also: nearly all actives have a fitted effect of over 45% in size; also: potency is read from the fitted curve at half-maximal effect)
Outline: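 Inhibition of Shh signalling is measured as reduced Gli1-response-element firefly luciferase output in an NIH/3T3-derived stable reporter clone stimulated with conditioned medium for 24hr.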

[3] = molecular target: Estrogen receptor beta (Homo sapiens) (UniProt Q92731); assay: qHTS assay to identify small molecule agonists of the estrogen receptor beta (ER-beta) signaling pathway (AID 1259377; active = well fitted activation curve with a large enough effect in the signal ratio in the repeat runs, not every such curve was filed as active; the % refers to the signal ratio)
Outline: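 In HEK293T cells bearing a UAS-beta-lactamase reporter under ER-beta control, DMSO-delivered compounds were incubated for 16 hr at 37C. Activity was detected as fluorescence 2 hours after LiveBLAzer B/G FRET substrate addition.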

[4] = qHTS assay to identify small molecule agonists of the androgen receptor (AR) signaling pathway in the presence of an antagonist - cell viability counter screen (AID 1259379); also: nearly all actives have a fitted effect of over 25% in size; also: potency is read from the fitted curve at half-maximal effect
Outline: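 Fluorescence from CellTiter-Fluor, added after 15 hr and read 1 hr later, gave cell viability. Cells were MDA-kb2 exposed to compounds (15 concentrations) in the presence of 3.0uM nilutamide at 37C, 0% CO2.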

[5] = qHTS assay to identify small molecule agonists of the estrogen receptor beta (ER-beta) signaling pathway - cell viability counter screen (AID 1259380); also: nearly all actives have a fitted effect of over 30% in size; also: potency is read from the fitted curve at half-maximal effect
Outline: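 Same-well viability counter screen. Cells: ER-beta-UAS-bla HEK293T, plated 6 hr before compound, in 2% charcoal-stripped FBS. Compound exposure 16 hr, 37C; viability by CellTiter-Glo luminescence after 30 min at room temperature.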

[6] = qHTS assay to identify small molecule antagonists of the estrogen receptor beta (ER-beta) signaling pathway - cell viability counter screen (AID 1259382); also: nearly all actives have a fitted effect of over 55% in size; also: potency is read from the fitted curve at half-maximal effect
Outline: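 Following a 6 hr plating period, HEK293T cells carrying a UAS-driven beta-lactamase reporter under ER-beta control received compounds and 1nM E2 (final). After 16 hr at 37C and 2 hr substrate loading, CellTiter-Glo luminescence indicated viability.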

[7] = molecular target: Estrogen receptor (Homo sapiens) (UniProt P03372); assay: qHTS assay to identify small molecule agonists of the estrogen receptor alpha (ER-alpha) signaling pathway in the presence of an antagonist (AID 1259383; calls by dose curve; also: nearly all actives have a fitted effect of over 15% in size; also: potency is read from the fitted curve at half-maximal effect; as to activation: top concentration of the series differs between compounds)
Outline: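 Cells are hormone-deprived for 5 days (charcoal-stripped FBS, no phenol red), plated for 24hr, spiked with 10.0nM ICI-182,780, then dosed at 15 concentrations. After 22hr at 37C, ONE-Glo luminescence reports ERE-luciferase activity.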

[8] = qHTS assay to identify small molecule agonists or antagonists of the thyroid stimulating hormone receptor (TSHR) signaling pathway - wild type cell line counter screen (AID 1259384; calls by dose curve)
Outline: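 Wild-type HEK293 cells were plated 18 h at 37 C/5% CO2, pin-dosed with compound plus Ro20-1724 medium, held 30 min at room temperature, then given cAMP-d2 and anti-cAMP-cryptate; fluorescence was read after 1 h. Fifteen concentrations, triplicate.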

[9] = molecular target: Thyrotropin receptor (Homo sapiens) (UniProt P16473); assay: qHTS assay to identify small molecule antagonists of the thyroid stimulating hormone receptor (TSHR) signaling pathway (AID 1259385; calls by dose curve; also: nearly all actives have a fitted effect of over 20% in size)
Outline: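 TSHR-HEK293 cells were plated and held 18 h at 37C/5% CO2, then given compound plus Ro20-1724 and stimulated with TSH at 1.5 ng/mL final. After 30 min at room temperature, cAMP was detected with cAMP-d2/anti-cAMP-cryptate (1 h) by fluorescence.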

[10] = qHTS assay to identify small molecule agonists of the estrogen receptor alpha (ER-alpha) signaling pathway in the presence of an antagonist - cell viability counter screen (AID 1259386);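 also: cells exposed to compounds for 22 h at 37 °C before the viability read; nearly all actives have a fitted effect of over 30% in size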; also: potency is read from the fitted curve at half-maximal effect
Outline: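 Cells are starved of estrogens for 5 days in charcoal-stripped serum, seeded for 24hr and co-treated with ICI-182,780 (10.0nM final) and test compounds. After 22hr at 37C, viability is read as CellTiter-Fluor fluorescence.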

[11] = molecular target: Progesterone receptor (Homo sapiens) (UniProt P06401); assay: qHTS assay to identify small molecule antagonists of the progesterone receptor (PR) signaling pathway (AID 1346795; active = well fitted inhibition curve with a large enough effect in the signal ratio in the repeat runs, not every such curve was filed as active; the % refers to the signal ratio; also: potency is read from the fitted curve at half-maximal effect)
Outline: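 Inhibition of R5020-induced (1 nM final) beta-lactamase reporter signal in PR-UAS-bla HEK293T cells was scored by FRET fluorescence after overnight (16 hr) compound treatment.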

[12] = qHTS assay to identify small molecule agonists of the progesterone receptor (PR) signaling pathway - cell viability counter screen (AID 1346799; calls by dose curve; also: nearly all actives have a fitted effect of over 45% in size; also: potency is read from the fitted curve at half-maximal effect)
Outline: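 Cytotoxicity in PR-bla HEK293T cells: 16 h compound, 37C; CellTiter-Glo added post-FRET read; luminescence after 30 min RT.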

[13] = qHTS assay to identify small molecule antagonists of the TGF-beta/Smad signaling pathway - cell viability counter screen (AID 1346824); also: nearly all actives have a fitted effect of over 50% in size
Outline: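 SBE-bla HEK 293T cells were plated overnight at 37 C, then given compounds in DMSO plus TGF-beta1 (added as 0.25 ng/mL solution) for 5 hr. After the bla read, CellTiter-Glo was added to the same wells and luminescence read after 30 min at room temperature.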

[14] = qHTS assay to identify small molecule agonists of the TGF-beta/Smad signaling pathway - cell viability counter screen (AID 1346829); also: top concentration of the series differs between compounds; nearly all actives have a fitted effect of over 45% in size
Outline: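 After overnight seating at 37 C and 5% CO2, reporter cells got compounds for 5 hr and FRET substrate for 2 hr; cell viability then came from CellTiter-Glo luminescence.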

[15] = qHTS assay to identify small molecule agonists of the TGF-beta/Smad signaling pathway (AID 1346859; active = well fitted activation curve with a large enough effect in the signal ratio in the repeat runs, not every such curve was filed as active; the % refers to the signal ratio; also: series mostly up to about 77 µM)
Outline: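 Stable Smad binding element-beta-lactamase HEK 293T cells; 5 hr compound exposure at 37 C under 5% CO2; 2 hr room-temperature substrate step; fluorescence excited at 405 nm, collected at 460 nm and 530 nm.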

[16] = molecular target: Progesterone receptor (Homo sapiens) (UniProt P06401); assay: qHTS assay to identify small molecule agonists of the progesterone receptor (PR) signaling pathway (AID 1346784; calls by dose curve; also: nearly all actives have a fitted effect of over 30% in size)
Outline: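 Using charcoal-stripped serum (2%) to limit endogenous steroids, PR-UAS-bla HEK 293T cells received compounds for 16 hr at 37C after 6 hr plating; beta-lactamase FRET fluorescence was recorded following 2 hr substrate loading at room temperature.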

[17] = qHTS assay to identify small molecule antagonists of the progesterone receptor (PR) signaling pathway - cell viability counter screen (AID 1346798); also: series mostly up to about 92 µM; nearly all actives have a fitted effect of over 50% in size
Outline: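 ATP content as viability readout: CellTiter-Glo luminescence, 30 min room temperature, in PR-UAS-bla HEK293T cells after 16 hr compound/R5020 treatment at 37C and 5% CO2.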

[18] = molecular target: Thyrotropin-releasing hormone receptor (Homo sapiens) (UniProt P34981); assay: qHTS assay to identify small molecule antagonists of the thyrotropin-releasing hormone receptor (TRHR) signaling pathway (AID 1346877; active = well fitted inhibition curve with a large enough effect in the repeat runs, not every such curve was filed as active; also: series mostly up to about 51 µM)
Outline: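 Cells (TRHR-HEK293) are plated and kept 18 h at 37 °C/5% CO2. A calcium-sensitive dye is added for 2 h, compound follows for 5 min at room temperature, and TRH is then given at 1 nM final.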

[19] = molecular target: Androgen receptor (Homo sapiens) (UniProt P10275); assay: qHTS assay to identify small molecule agonists of the androgen receptor (AR) signaling pathway in the presence of an antagonist (AID 1259381; calls by dose curve; also: potency is read from the fitted curve at half-maximal effect; nearly all actives have a fitted effect of over 15% in size)
Outline: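 Cells are MDA-kb2 (human breast carcinoma, MMTV-luc, AR/GR responsive). Nilutamide is present at 3.0uM final throughout; compounds are added at 15 concentrations and incubated 16hr at 37C before ONE-Glo luminescence detection.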

[20] = molecular target: Estrogen receptor beta (Homo sapiens) (UniProt Q92731); assay: qHTS assay to identify small molecule antagonists of the estrogen receptor beta (ER-beta) signaling pathway (AID 1259378; active = well fitted inhibition curve with a large enough effect in the signal ratio in the repeat runs, not every such curve was filed as active; the % refers to the signal ratio)
Outline: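 ER-beta-UAS-bla HEK293T (GripTite) cells in 2% charcoal-stripped FBS medium were preincubated 6 hr at 37C, dosed with compound, then stimulated with 1 nM E2 (final) for 16 hr; beta-lactamase reporter read by B/G FRET fluorescence after 2 hr substrate loading.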

Measured: Potency

Chain of Thyrotropin receptor (Homo sapiens) (P16473 whole entry, looked up): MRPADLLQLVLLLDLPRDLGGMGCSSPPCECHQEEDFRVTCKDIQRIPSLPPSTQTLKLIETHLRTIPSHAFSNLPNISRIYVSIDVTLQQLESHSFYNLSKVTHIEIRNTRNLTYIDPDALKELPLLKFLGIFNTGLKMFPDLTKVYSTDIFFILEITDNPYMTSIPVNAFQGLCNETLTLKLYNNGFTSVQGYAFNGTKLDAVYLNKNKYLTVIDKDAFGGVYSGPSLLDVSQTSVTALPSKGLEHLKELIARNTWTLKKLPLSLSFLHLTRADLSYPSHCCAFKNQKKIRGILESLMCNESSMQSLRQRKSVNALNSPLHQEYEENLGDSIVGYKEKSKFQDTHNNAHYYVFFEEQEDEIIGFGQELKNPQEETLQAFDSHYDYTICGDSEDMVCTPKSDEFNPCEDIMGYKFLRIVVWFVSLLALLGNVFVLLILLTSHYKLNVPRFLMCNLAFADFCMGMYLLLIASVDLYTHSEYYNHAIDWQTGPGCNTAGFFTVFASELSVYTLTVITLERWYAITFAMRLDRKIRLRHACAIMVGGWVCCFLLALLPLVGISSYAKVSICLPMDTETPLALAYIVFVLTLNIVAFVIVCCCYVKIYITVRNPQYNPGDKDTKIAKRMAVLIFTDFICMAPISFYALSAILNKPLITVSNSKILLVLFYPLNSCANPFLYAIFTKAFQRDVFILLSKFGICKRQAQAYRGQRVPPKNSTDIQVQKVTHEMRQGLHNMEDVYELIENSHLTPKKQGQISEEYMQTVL
Chain of Progesterone receptor (Homo sapiens) (P06401 whole entry, looked up): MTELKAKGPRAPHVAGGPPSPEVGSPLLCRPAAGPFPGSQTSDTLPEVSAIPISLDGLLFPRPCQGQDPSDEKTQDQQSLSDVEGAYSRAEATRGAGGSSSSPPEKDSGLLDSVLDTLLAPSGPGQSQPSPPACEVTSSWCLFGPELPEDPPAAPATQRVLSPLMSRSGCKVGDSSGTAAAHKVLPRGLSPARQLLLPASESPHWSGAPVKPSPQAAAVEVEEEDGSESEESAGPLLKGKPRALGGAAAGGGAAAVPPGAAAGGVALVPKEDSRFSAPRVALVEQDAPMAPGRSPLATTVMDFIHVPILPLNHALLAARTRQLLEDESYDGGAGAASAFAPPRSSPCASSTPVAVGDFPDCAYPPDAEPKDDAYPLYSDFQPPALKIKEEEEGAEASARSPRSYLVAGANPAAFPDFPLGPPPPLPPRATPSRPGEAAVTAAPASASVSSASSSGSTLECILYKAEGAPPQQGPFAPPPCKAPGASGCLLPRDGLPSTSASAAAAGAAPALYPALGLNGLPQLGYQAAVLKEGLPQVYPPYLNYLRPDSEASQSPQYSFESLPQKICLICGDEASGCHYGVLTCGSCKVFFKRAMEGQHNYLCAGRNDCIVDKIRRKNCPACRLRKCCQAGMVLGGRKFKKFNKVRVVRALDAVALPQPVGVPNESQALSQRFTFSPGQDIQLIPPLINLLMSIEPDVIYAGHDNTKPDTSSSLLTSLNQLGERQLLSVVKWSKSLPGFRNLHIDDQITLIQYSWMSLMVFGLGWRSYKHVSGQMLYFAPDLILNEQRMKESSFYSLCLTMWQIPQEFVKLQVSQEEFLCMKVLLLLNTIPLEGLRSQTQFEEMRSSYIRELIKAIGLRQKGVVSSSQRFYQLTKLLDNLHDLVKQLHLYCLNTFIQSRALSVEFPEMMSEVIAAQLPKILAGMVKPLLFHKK
Chain of Estrogen receptor (Homo sapiens) (P03372 whole entry, looked up): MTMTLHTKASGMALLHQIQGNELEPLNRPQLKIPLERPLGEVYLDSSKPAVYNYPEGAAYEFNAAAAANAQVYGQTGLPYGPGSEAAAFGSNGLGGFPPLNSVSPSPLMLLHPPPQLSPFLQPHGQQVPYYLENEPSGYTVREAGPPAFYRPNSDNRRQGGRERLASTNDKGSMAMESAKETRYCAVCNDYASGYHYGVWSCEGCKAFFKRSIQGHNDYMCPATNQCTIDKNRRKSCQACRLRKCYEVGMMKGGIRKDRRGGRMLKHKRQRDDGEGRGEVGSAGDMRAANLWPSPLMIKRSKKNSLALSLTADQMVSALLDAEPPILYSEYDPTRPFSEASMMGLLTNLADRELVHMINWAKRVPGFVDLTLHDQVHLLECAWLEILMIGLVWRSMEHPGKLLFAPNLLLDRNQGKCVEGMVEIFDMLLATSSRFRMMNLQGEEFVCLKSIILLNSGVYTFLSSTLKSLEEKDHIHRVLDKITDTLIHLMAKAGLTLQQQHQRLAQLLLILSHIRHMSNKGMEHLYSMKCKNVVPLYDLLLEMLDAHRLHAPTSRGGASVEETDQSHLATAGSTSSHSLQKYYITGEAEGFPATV
Chain of Thyrotropin-releasing hormone receptor (Homo sapiens) (P34981 whole entry, looked up): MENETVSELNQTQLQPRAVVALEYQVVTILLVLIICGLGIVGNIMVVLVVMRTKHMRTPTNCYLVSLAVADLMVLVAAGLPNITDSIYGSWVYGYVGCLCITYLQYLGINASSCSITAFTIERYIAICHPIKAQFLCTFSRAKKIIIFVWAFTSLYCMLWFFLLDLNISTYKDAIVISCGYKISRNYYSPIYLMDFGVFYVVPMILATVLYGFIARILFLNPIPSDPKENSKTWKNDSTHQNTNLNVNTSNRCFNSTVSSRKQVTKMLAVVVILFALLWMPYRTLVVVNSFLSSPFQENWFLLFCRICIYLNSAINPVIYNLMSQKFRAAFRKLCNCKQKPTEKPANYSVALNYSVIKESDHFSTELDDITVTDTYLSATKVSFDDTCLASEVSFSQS
Chain of Estrogen receptor beta (Homo sapiens) (Q92731 whole entry, looked up): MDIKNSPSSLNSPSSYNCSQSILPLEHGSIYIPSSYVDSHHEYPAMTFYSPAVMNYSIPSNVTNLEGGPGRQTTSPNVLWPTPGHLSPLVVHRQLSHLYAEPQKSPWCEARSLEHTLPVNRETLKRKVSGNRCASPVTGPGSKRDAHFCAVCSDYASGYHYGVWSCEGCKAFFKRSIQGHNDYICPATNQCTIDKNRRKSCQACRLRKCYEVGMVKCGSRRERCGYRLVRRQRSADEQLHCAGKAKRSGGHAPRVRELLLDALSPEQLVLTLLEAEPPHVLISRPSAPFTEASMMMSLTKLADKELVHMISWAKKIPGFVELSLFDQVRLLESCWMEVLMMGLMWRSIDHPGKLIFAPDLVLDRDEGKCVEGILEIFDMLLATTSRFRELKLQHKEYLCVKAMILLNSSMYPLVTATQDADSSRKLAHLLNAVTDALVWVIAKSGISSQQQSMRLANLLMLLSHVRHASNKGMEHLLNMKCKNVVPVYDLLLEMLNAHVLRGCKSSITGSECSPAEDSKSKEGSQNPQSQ
Chain of Androgen receptor (Homo sapiens) (P10275 whole entry, looked up): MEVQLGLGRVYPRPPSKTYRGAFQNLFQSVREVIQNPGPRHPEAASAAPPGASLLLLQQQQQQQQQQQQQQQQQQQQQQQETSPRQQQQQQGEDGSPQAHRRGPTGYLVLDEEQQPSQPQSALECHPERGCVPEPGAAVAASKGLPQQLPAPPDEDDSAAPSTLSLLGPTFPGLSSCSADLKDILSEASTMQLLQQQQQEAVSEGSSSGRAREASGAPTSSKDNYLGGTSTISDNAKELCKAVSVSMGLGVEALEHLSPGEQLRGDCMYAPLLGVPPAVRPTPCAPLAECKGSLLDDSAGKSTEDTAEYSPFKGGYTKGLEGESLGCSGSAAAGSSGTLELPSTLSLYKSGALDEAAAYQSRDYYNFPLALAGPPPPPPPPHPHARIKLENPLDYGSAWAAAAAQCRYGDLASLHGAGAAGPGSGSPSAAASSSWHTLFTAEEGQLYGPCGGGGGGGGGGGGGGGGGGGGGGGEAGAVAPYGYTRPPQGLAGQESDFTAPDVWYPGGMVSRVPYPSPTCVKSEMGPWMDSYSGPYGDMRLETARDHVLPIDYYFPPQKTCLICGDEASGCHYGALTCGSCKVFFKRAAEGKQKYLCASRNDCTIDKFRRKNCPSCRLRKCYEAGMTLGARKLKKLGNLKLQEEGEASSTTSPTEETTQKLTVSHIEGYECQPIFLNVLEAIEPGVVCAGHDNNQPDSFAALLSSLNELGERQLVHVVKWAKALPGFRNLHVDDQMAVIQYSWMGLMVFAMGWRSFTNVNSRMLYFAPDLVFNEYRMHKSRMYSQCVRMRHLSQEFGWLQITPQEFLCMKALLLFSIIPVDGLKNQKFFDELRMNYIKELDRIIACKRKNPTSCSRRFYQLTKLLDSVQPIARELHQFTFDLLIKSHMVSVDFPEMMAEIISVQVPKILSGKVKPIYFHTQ

CC(=O)[C@H]1CC[C@H]2[C@@H]3C=CC4=CC(=O)CC[C@@]4(C)[C@@H]3CC[C@]12C
active: [2] 11.9 µM
not listed: [16] | [17] | [18] | [19] | [20]
inactive: all other assays above

O=C(O)c1cccc(O)c1
not listed: [10] | [12] | [19] | [20]
inactive: all other assays above

CC(CCO)CCc1ccccc1 (stereo not drawn)
not listed: [18] | [19] | [20]
inactive: all other assays above

CC1(C)C(=O)N(Br)C(=O)N1Cl
not listed: [7] | [16] | [19] | [20]
inactive: all other assays above

O=c1[nH]c2ccc(S(=O)CCN3CCC(Cc4ccc(F)cc4)CC3)cc2o1 (stereo not drawn)
not listed: [4] | [10] | [11] | [12] | [15] | [17] | [19] | [20]
inactive: all other assays above

CCCCC(CC)COC(=O)COc1ccc(Cl)cc1C (stereo not drawn)
not listed: [9] | [10] | [12] | [18] | [19] | [20]
inactive: all other assays above

CSc1ccc(Oc2ccc(S(N)(=O)=O)cc2CN(C)C)cc1C
active: [2] 5.45 µM | [5] 38.6 µM | [6] 27.3 µM
not listed: [9] | [10] | [11] | [16] | [17] | [19] | [20]
inactive: all other assays above

Cc1cc(OI)c(C(C)C)cc1-c1cc(C(C)C)c(OI)cc1C
not listed: [7] | [11] | [12] | [19] | [20]
inactive: all other assays above

CCc1nn(CCCN2CCN(c3cccc(Cl)c3)CC2)c(=O)n1CCOc1ccccc1
active: [2] 15 µM | [4] 29.8 µM | [10] 29.8 µM | [11] 26.6 µM
inactive: [1] | [3] | [7] | [8] | [16] | [13] | [14] | [15] | [18]

CC(=O)OCC(=O)[C@H]1CC[C@H]2[C@@H]3CCC4=CC(=O)CC[C@]4(C)[C@H]3CC[C@]12C
active: [2] 11.9 µM | [19] 3.76 µM
not listed: [5] | [7] | [9] | [12] | [16] | [18] | [20]
inactive: all other assays above

CCNC(=O)N1CCN(CCCC(c2ccc(F)cc2)c2ccc(F)cc2)CC1
active: [2] 3.35 µM | [4] 26.6 µM
not listed: [5] | [10] | [11] | [12] | [16] | [19] | [20]
inactive: all other assays above

Cc1oncc1C(=O)Nc1ccc(C(F)(F)F)cc1
27.3 µM (active) and inactive: [2]
active: [1] 15.4 µM and 9.44 µM | [11] 61.1 µM
3.06 µM (active) and inactive: [7]
not listed: [16] | [18] | [19] | [20]
inactive: all other assays above

CCCCCCCCCCCC[N+](C)(C)CC(=O)[O-]
active: [5] 24.3 µM | [12] 21.7 µM
not listed: [6] | [16] | [17] | [19] | [20]
inactive: all other assays above

CO[C@H]1C=CO[C@@]2(C)Oc3c(C)c(O)c4c(O)c(c5c(c4c3C2=O)=NC2(CCN(CC(C)C)CC2)N=5)NC(=O)/C(C)=C\C=C/[C@H](C)[C@H](O)[C@@H](C)[C@@H](O)[C@@H](C)[C@H](OC(C)=O)[C@@H]1C
active: [2] 23.8 µM | [4] 47.5 µM | [10] 26.7 µM
not listed: [9] | [12] | [15] | [16] | [17] | [19] | [20]
inactive: all other assays above

CCC(Cc1ccccc1)(C(=O)c1ccc(N2CCOCC2)cc1)N(C)C (stereo not drawn)
active: [2] 19.3 µM | [11] 48.6 µM
inactive: [1] | [3] | [20] | [6] | [7] | [8] | [9] | [16] | [14] | [15]

CN(C)C(=O)Nc1ccc(Oc2ccc(Cl)cc2)cc1
active: [4] 54.5 µM | [11] 34.4 µM
not listed: [7] | [10] | [12] | [17] | [19] | [20]
inactive: all other assays above

CCCOCCOCCO
not listed: [7] | [18] | [19] | [20]
inactive: all other assays above

Reference: PubChem BioAssay (Tox21)
